Among the data in PubChem BioAssay AID588689 (Southern Research Specialized Biocontainment Screening …, 2011) are inhibition values, retold here.

Values joined by “and” are separate entries in the source; they are usually repeats but may differ in a detail not shown here. Equal entries are not always repeated. Out of some 340,000 compounds screened, about 1,000 (0.29%) were called active. Rule as the data show it: inconclusive = inhibition above about 29% without an active follow-up result; inactive = below that. Not all results are given here. Potency and affinity values are given separately.

The assay deals with Genome polyprotein (Dengue virus type 2 (strain 16681-PDK53)) (UniProt P29991). Description: flavivirus cap methylation enzyme inhibition – biochemical, confirmation dose response, primary screen (AID 588689). To be noted: Dengue-2 NS5 methyltransferase capping enzyme assay, at 25 µM, stronger effect = higher value.
Genome polyprotein (Dengue virus type 2 (strain 16681-PDK53)), sequence (P29991 whole entry, looked up): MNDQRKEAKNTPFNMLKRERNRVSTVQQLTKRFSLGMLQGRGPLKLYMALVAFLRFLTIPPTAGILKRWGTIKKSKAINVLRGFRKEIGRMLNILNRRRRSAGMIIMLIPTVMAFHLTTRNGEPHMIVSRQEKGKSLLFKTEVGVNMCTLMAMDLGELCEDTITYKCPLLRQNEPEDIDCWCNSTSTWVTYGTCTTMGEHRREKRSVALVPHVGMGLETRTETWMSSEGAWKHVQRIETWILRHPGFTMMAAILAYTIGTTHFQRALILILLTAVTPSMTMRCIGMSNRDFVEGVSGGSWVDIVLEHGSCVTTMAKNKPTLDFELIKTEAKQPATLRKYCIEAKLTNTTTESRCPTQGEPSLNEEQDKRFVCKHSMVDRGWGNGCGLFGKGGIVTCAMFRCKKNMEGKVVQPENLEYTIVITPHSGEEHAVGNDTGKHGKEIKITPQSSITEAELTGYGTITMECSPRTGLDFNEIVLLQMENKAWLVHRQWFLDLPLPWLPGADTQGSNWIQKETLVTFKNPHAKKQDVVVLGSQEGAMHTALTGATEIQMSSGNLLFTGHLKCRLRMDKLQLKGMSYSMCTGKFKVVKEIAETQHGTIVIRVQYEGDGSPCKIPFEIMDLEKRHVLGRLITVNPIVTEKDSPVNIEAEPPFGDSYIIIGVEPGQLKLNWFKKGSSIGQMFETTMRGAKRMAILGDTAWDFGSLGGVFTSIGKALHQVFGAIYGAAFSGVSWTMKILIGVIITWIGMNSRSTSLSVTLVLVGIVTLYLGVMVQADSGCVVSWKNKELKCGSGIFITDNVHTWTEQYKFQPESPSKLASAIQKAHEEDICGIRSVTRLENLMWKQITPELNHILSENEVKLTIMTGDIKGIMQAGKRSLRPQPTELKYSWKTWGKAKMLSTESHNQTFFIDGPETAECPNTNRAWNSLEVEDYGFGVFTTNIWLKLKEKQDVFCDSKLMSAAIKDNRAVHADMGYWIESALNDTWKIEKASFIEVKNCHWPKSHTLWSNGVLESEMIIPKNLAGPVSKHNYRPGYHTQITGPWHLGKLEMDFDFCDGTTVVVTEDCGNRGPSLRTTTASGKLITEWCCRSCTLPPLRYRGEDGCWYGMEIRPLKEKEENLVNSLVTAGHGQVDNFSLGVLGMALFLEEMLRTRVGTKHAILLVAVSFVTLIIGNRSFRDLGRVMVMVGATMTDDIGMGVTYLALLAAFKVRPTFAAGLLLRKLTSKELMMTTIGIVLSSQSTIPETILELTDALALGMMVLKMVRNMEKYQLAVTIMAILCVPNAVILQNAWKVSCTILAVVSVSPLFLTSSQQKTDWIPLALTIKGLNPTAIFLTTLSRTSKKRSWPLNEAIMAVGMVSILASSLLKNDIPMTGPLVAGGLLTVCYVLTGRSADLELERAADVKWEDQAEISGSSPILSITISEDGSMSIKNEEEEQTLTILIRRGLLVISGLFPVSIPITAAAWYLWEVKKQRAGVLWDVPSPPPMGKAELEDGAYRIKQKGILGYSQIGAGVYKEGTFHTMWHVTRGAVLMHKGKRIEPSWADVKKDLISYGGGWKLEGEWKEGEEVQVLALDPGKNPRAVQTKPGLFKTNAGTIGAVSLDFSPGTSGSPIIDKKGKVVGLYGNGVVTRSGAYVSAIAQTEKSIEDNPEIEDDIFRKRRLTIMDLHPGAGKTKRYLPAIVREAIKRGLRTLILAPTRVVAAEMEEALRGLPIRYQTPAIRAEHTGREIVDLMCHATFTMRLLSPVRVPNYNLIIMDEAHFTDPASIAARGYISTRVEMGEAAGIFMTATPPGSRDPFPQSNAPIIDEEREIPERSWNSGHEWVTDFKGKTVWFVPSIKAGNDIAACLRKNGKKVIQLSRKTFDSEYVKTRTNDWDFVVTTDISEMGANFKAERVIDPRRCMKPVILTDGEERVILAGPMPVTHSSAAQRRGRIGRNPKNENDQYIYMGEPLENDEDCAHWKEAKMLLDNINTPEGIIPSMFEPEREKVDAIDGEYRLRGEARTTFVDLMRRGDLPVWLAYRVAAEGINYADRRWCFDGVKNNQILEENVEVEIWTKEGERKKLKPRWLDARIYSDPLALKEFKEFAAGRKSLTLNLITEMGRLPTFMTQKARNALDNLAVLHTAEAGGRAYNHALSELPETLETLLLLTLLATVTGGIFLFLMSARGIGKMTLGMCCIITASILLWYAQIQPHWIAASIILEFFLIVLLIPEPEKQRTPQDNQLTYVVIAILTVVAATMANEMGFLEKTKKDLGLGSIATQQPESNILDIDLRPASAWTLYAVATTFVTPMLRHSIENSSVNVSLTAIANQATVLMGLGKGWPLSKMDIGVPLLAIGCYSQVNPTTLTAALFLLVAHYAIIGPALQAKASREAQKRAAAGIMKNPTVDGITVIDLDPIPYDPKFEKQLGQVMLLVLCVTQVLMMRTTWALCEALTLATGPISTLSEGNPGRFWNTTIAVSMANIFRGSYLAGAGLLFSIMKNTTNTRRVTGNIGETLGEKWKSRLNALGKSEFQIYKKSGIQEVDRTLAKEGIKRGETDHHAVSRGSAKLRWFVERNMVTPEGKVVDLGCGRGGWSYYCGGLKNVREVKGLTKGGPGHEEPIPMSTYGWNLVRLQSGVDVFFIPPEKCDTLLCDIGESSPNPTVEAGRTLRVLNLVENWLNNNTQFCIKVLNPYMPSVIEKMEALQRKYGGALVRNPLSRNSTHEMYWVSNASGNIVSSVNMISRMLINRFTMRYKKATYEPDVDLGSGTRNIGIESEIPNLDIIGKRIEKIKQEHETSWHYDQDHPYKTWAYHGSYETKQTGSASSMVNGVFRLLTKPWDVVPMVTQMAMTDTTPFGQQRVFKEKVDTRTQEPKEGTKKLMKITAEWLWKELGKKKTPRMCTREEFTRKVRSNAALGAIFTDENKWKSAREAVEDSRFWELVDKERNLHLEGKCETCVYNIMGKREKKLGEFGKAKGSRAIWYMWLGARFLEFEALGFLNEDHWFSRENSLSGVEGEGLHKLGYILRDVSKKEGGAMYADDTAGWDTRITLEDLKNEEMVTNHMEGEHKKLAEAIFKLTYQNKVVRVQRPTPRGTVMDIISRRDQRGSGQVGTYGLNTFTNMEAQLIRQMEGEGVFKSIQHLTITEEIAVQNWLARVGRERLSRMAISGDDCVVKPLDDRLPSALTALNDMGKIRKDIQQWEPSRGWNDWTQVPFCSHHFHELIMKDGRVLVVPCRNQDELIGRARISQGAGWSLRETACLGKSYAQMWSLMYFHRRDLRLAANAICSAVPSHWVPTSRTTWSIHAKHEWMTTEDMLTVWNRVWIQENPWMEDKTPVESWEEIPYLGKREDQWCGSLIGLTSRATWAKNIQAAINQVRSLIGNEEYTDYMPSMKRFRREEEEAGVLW
Setting [1] is: measured here: pilot screen replicate inhibition.

Take `COc1cc(C=c2c3ccccc3n3c2cc(-c2ccccc2)[n+]3C)cc(OC)c1OC`: the inhibition was -32.8% (inactive). Regarding `C[n+]1c(-c2ccccc2)cc2c(=Cc3ccccc3)c3ccccc3n21`, the inhibition is -8.87% (inactive). For `CN(C)c1ccc(C=c2c3cc(O)ccc3n3c2cc(-c2ccccc2)[n+]3C)cc1`, the inhibition is 27.4% (inactive). In the case of `CN(C)c1ccc(C=c2c3ccccc3n3c2cc(-c2ccccc2)[n+]3C)cc1`, the inhibition is 16.6% (inactive). For the compound `C=CCn1c(SCC#N)nc2ccccc2c1=O`, the inhibition was 0.54% (inactive). On to `Cc1ccc(NC(=O)C(C)Sc2nnc(C)n2C)cc1` (stereo unspecified), for which the inhibition is -10.5% (inactive). Further, the inhibition under setting [1] is -8.82%. `Nc1ccc(N=Nc2ccc(O)cc2)c(N)n1`: the inhibition is -2.31% (inactive).

For the compound `Oc1ccc(N=Nc2ccc3ccccc3c2)cc1`, the inhibition is -0.57% (inactive). For `COc1ccc(NC(=O)C2CCCN(S(=O)(=O)c3ccc4[nH]c(=O)ccc4c3)C2)cc1OC` (stereo unspecified), the inhibition is -7.99% (inactive). The same measure, in the same setting: with `CCN(CC)CCN(Cc1cc2cc3c(cc2[nH]c1=O)OCO3)C(=S)NCCCOC` the figure was -4.77% (inactive); with `Cc1[nH]c2ccccc2c1C1C(c2ccccc2)=NN=C(C(C)C)N1O` (stereo unspecified), -11.8% (inactive). Turning to `CCCN(CCC)S(=O)(=O)c1cccc(-c2csc(C)n2)c1`, the inhibition was -5.33% (inactive). For `COc1cccc(CN(C)C(=O)C2CSC3(C)CCC(=O)N23)c1OC` (stereo unspecified), the inhibition is -4.42% (inactive). Turning to `COc1cc(/C=C2/NC(=O)N(Cc3ccccc3F)C2=O)cc(OC)c1O`, the inhibition was 1.47% (inactive). As to `COc1cc(/C=C2/NC(=O)N(Cc3ccccc3F)C2=O)ccc1Oc1ccc([N+](=O)[O-])cn1`, the inhibition was -0.72% (inactive).

For the compound `COc1ccc(Cl)cc1-c1nc(SCC(=O)N(C)C)n[nH]1`, the inhibition was -2.97% (inactive). The same measure, in the same setting: in the case of `Cc1nc2sc(C(c3ccco3)N3CCc4ccccc4C3)c(O)n2n1` (stereo unspecified) it was -4.07% (inactive). The same measure, in the same setting: in the case of `CCCCNC(=O)c1onc(CSc2ccccc2C)c1C(=O)O` it was 7.73% (inactive). Same read-out and setting: in the case of `CCCCNC(=O)c1onc(CSc2ccccc2CC)c1C(=O)O` it was 6.29% (inactive); in that of `Cc1cccc(NC(=O)N(Cc2nc3ccccc3c(=O)[nH]2)C2CCCC2)c1`, -1.56% (inactive); in that of `CCOc1ccc(Br)cc1S(=O)(=O)Nc1cccc(S(=O)(=O)Nc2ccccc2C(=O)O)c1`, 11.4% (inactive). For `CN(C)S(=O)(=O)c1cccc(-n2sc3ccccc3c2=O)c1`, the inhibition was -48.9% (inactive). Still for that read-out and setting: with `Cc1ccc(S(=O)(=O)Nc2cccc(S(=O)(=O)Nc3ccccc3C(=O)O)c2)c(C)c1` the figure was 17.5% (inactive); with `O=C(O)c1cccc(-n2sc3ccccc3c2=O)c1`, -2.4% (inactive); with `CN(CCOc1ccccc1)C(=O)c1cc(S(=O)(=O)N2CCOCC2)ccc1Cl`, -7.25% (inactive). Same read-out and setting: with `NS(=O)(=O)c1ccc(NC(=O)Cc2cccs2)cc1` the figure was 0% (inactive).

With `O=c1[nH]c2cc([N+](=O)[O-])cc(Cl)c2c2ccccc12`, the inhibition is 5.75% (inactive). Regarding `CNC(=O)CN1C(=O)NC2(CCc3ccccc3C2)C1=O` (stereo unspecified), the inhibition was 0.74% (inactive). On to `COCC(C)n1c(SCC(=O)NC(=O)Cc2ccccc2)nc2ccccc2c1=O` (stereo unspecified), for which the inhibition is 1.46% (inactive). As to `O=C(CSc1n[nH]c(-c2ccncc2)n1)Nc1ccc(Cl)c(C(=O)O)c1`, the inhibition is 0.89% (inactive).

On to `CSc1nsc(SCC(=O)Nc2ccc(Cl)c(C(=O)O)c2)n1`, for which the inhibition is 8.31% (inactive). On the same count and under the same terms, with `O=C(Cn1cnc([N+](=O)[O-])n1)N/N=C/c1cc(Cl)ccc1O` the figure was -13.5% (inactive); with `NS(=O)(=O)c1ccc(NS(=O)(=O)c2ccc(NC(=O)C3CC3)cc2)cc1`, 15.1% (inactive). Same read-out and setting: with `Cc1csc(SCC(=O)Nc2ccc(F)cc2Cl)n1` the figure was -8.4% (inactive). Consider `O=C(Nc1ncccc1Cl)C(Sc1ccccc1)c1ccccc1` (stereo unspecified), for which the inhibition was -1.88% (inactive). Moreover, under setting [1], the inhibition is -5.46%.

For the compound `CNC(=O)Oc1ccc2c(c1)[C@]1(C)CCN(C)[C@@H]1N2C`, the inhibition was -1.49% (inactive) and -0.75% (inactive). On to `CNC(=O)Oc1ccc2c(c1)[C@]1(C)CCN(C)C1N2C` (stereo partly specified), for which the inhibition is 0% (inactive). On the same count and under the same terms, in the case of `O=C(Nc1ccc(Cl)cc1)Nc1ccc2c(c1)N1CCN=C1S2` it was -47.1% (inactive); in that of `COC(=O)c1ccccc1NC(=O)CSc1nccn1C`, 0.56% (inactive); in that of `COc1cc(-c2ccc3sc(-c4ccsc4)c(C#CCO)c3c2)cc(OC)c1OC`, 3.31% (inactive).

Regarding `Cc1ccc(C2=C(O)c3ccccc3C(=O)C2=O)cc1`, the inhibition was 10.5% (inactive).

Regarding `Cc1ccc(C2=C(O)C(=O)C(c3ccc(C)cc3)=C(O)C2=O)cc1`, the inhibition is 2.31% (inactive).

As to `COc1ccc([N+](=O)[O-])cc1-c1[nH]c(-c2ccc(C(=O)O)cc2)nc1-c1ccccc1`, the inhibition is -2.87% (inactive).

As for `CC(=O)Nc1ccc(S(=O)(=O)Nc2c(C)nn(-c3ccccc3)c2C)cc1`, the inhibition is -3.38% (inactive). `COc1cc(NCc2ccccc2O)c2ncccc2c1`: the inhibition was -1.29% (inactive). As for `COc1cc(NC(=O)C2CCCCC2)c2ncccc2c1`, the inhibition was -4.93% (inactive). The same measure, in the same setting: with `CCN(CCCNC(=O)CNC(=O)c1nn(-c2ccc(OC)cc2OC)c(=O)c2ccccc12)c1cccc(C)c1` the figure was -2.2% (inactive); with `Cc1cccc(-n2ccnc2SCC(=O)Nc2cc(C)on2)c1`, -6.93% (inactive). As to `COc1ccc2[nH]c3c(c2c1)CCN1C(=O)C(CC(=O)NC(C)(C)C)C[C@H](C(=O)N(C(C)C)C(C)C)[C@@]31C` (stereo partly specified), the inhibition is -6.62% (inactive). Besides, the inhibition under setting [1] is -4.89%.

With `Cc1cc(C)nc(SCC(=O)Nc2ccc(S(=O)(=O)Nc3cc(C)on3)cc2)n1`, the inhibition is -0.67% (inactive).

Regarding `Cc1cc(NS(=O)(=O)c2ccc(NC(=O)CSc3nc4sc(C(=O)O)c(C)c4c(=O)[nH]3)cc2)no1`, the inhibition was 1.64% (inactive). With `O=C1C(=O)N(C/C=C/c2ccccc2)c2ccccc21`, the inhibition was -12.9% (inactive). On the same count and under the same terms, in the case of `CC1(C)CC(=O)C(=Cc2cn(-c3ccccc3)nc2-c2ccccc2)C(=O)C1` it was 27.8% (inactive); in that of `CC1(C)CC(=O)C(=Cc2cn(-c3ccccc3)nc2-c2ccc(Cl)cc2)C(=O)C1`, -1.09% (inactive). The same measure, in the same setting: with `CC1=NNC(=O)/C1=C\c1cn(-c2ccccc2)nc1-c1ccccc1` the figure was 10.9% (inactive).

As for `CC1=NN(c2ccccc2)C(=O)/C1=C\c1cn(CCC#N)nc1-c1ccc(Cl)cc1`, the inhibition is 5.39% (inactive). Still for that read-out and setting: with `N#CCCn1cc(/C=N/O)c(-c2ccc(F)cc2)n1` the figure was -2.03% (inactive).

For `N#CCCn1cc(/C=C2\NC(=S)N(c3ccccc3)C2=O)c(-c2ccc(F)cc2)n1`, the inhibition was -8.84% (inactive).

Usually inhibition stands for the relative decrease from the control value, in per cent.
